Data published in PubChem BioAssay AID1159580 (chemical genetic matrix, 2015).
Out of some 5,500 compounds screened, about 2,000 (36%) were called active. Another 18% or so got no clear call; they are omitted. Rule as the data show it: active = normalized growth mostly below about 0.91 (no sharp cut-off); inconclusive = no clear call, values can overlap the other calls; inactive = mostly above about 0.92. Some of the results follow.

Assay: chemical genetic growth profiling, strain panel (AID 1159580);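 also: tested at 20 µM; growth read once vehicle control cultures reached saturation at 30 °C; 1 = growth at the plate median or of vehicle wells; lower values mean less growth of the strain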
Settings: growth OD
[1] = S. cerevisiae deletion strains, locus YAL013W, strain DEP1, active compounds read low
[2] = S. cerevisiae deletion strains, locus YBR229C, strain ROT2, active compounds read low
[3] = S. cerevisiae deletion strains, locus YDL101C, strain DUN1, active compounds read low
[4] = S. cerevisiae deletion strains, locus YDR150W, strain NUM1, active compounds read low
[5] = S. cerevisiae deletion strains, locus YEL061C, strain CIN8, active compounds read low
[6] = S. cerevisiae deletion strains, locus YGR078C, strain PAC10, active compounds read low
[7] = S. cerevisiae deletion strains, locus YGR229C, strain SMI1, active compounds read low
[8] = S. cerevisiae deletion strains, locus YHR030C, strain SLT2, active compounds read low
[9] = S. cerevisiae deletion strains, locus YHR087W, strain rtc3, active compounds read low
[10] = S. cerevisiae deletion strains, locus YJL187C, strain SWE1, active compounds read low
[11] = S. cerevisiae deletion strains, locus YJR043C, strain POL32, active compounds read low
[12] = S. cerevisiae deletion strains, locus YJR075W, strain HOC1, active compounds read low
[13] = S. cerevisiae deletion strains, locus YLR039C, strain RIC1, active compounds read low
[14] = S. cerevisiae deletion strains, locus YLR058C, strain SHM2 (second series), active compounds read low
[15] = S. cerevisiae deletion strains, locus YLR085C, strain ARP6, active compounds read low
[16] = S. cerevisiae deletion strains, locus YLR262C, strain YPT6, active compounds read low
[17] = S. cerevisiae deletion strains, locus YML094W, strain GIM5, active compounds read low
[18] = S. cerevisiae deletion strains, locus YMR219W, strain ESC1, active compounds read low
[19] = S. cerevisiae deletion strains, locus YMR263W, strain SAP30, active compounds read low
[20] = S. cerevisiae deletion strains, locus YNL128W, strain TEP1, active compounds read low
[21] = S. cerevisiae deletion strains, locus YNL153C, strain GIM3, active compounds read low
[22] = S. cerevisiae deletion strains, locus YNL298W, strain CLA4 (second series), active compounds read low
[23] = S. cerevisiae deletion strains, locus YNL322C, strain KRE1, active compounds read low
[24] = S. cerevisiae deletion strains, locus YNR030W, strain Alg12, active compounds read low
[25] = S. cerevisiae deletion strains, locus YOL006C, strain TOP1, active compounds read low
[26] = S. cerevisiae deletion strains, locus YPL055C, strain LGE1, active compounds read low
[27] = S. cerevisiae deletion strains, locus YPL241C, strain CIN2, active compounds read low
[28] = S. cerevisiae deletion strains, locus YPR135W, strain CTF4, active compounds read low
[29] = S. cerevisiae strains, strain wild type, active compounds read low
[30] = S. cerevisiae deletion strains, locus YCL061C, strain MRC1, active compounds read low

Measured: normalized growth

O=C(CSc1ccc(Cl)cc1)Nc1ccc(F)cc1
inactive: [3] 0.939 | [5] 0.942 | [10] 1 | S. cerevisiae deletion strains, locus YKL190W, strain CNB1, active compounds read low 0.934 | [13] 0.884 | [15] 0.79 | [16] 0.826 | [17] 0.875 | [19] 0.948 | [20] 0.968 | [21] 0.925 | [25] 0.78 | [29] 0.919
active: [1] 0.909 | [2] 0.908 | [4] 0.803 | [6] 0.888 | [7] 0.924 | [8] 0.679 | [9] 0.888 | [11] 0.916 | [12] 0.823 | [14] 0.909 | [18] 0.916 | [22] 0.808 | [23] 0.923 | [24] 0.807 | [26] 0.782 | [27] 0.849 | [28] 0.608

O=C(CC1NCCN(Cc2ccccc2)C1=O)Nc1ccc(Cl)cc1 (stereo unspecified)
inactive: [1] 0.993 | [2] 0.995 | [30] 0.981 | [3] 0.968 | [4] 0.993 | [5] 1.01 | [6] 0.99 | [8] 0.955 | [9] 0.97 | [10] 1.01 | [11] 0.971 | [12] 1.02 | [13] 0.988 | [14] 0.998 | [15] 1.01 | [16] 0.994 | [17] 1.01 | [18] 1.01 | [20] 1 | [21] 0.981 | [22] 0.975 | [23] 0.996 | [24] 0.984 | [25] 0.993 | [26] 0.909 | [27] 1 | [28] 0.915

COC(=O)CCCCCCCC(=O)Nc1ccc(Cl)cc1
inactive: [1] 0.999 | [2] 0.997 | [30] 0.998 | [3] 0.984 | [4] 0.896 | [5] 1 | [6] 0.997 | [7] 1.03 | [8] 0.999 | [9] 0.983 | [11] 1.01 | [12] 0.985 | [13] 1.01 | [14] 1.01 | [15] 1.01 | [16] 1.02 | [17] 0.975 | [18] 1.01 | [19] 1.01 | S. cerevisiae deletion strains, locus YMR307W, strain GAS1, active compounds read low 1.06 | [20] 1.02 | [21] 0.997 | [22] 1.01 | [23] 1 | [24] 0.997 | [26] 0.929 | [27] 0.991 | [28] 0.955 | [29] 1.02
